An excerpt weighted towards active compounds, which were near 22% of everything screened.
Measles CPE: protection of cells from measles virus; Measles virus-infected cells, CPE protection, absorbance; protection (pct of control), % at 4 µM; 1.5% of 140,000 active; AID 841; in the data active = protection mostly above about 24%, no sharp cut-off; inactive = mostly below about 26%
CYP2C9 inh: inhibitors of human CYP2C9 | P11712 | 20% of 96,000 active | CYP2C9 Supersomes, luciferin-H conversion, luminescence | inhibition, % at 5 µM | AID 777;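 active = blocking of liver enzyme CYP2C9 beyond about 50% at 5 µM, limit read from the data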
Target sequence (P11712 whole entry, looked up): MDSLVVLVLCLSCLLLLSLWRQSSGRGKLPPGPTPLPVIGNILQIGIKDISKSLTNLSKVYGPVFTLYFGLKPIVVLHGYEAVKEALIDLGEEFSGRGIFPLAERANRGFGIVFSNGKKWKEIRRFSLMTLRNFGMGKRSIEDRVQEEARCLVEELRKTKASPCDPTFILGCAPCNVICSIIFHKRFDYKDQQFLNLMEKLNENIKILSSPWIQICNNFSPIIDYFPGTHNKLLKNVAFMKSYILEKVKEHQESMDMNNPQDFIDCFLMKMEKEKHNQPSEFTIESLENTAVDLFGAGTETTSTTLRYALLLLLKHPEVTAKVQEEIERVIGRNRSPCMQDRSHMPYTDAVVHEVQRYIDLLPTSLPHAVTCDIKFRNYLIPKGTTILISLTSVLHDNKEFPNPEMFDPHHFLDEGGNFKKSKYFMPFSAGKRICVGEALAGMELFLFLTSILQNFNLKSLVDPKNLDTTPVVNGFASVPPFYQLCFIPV
CYP2C9 activ: CYP2C9 (human) activation. 1.4% of 96,000 active. activation factor at 5 µM. AID 1024. P11712. recombinant CYP2C9, luciferin-H conversion, luminescence; active compounds read high; factor 1 = untreated enzyme, 0 = blocked;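 active = activation factor of 2 or more for CYP2C9 at a 5 µM dose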;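 note: 0 = sulfaphenazole-blocked wells and 1 = vehicle-only wells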
CYP2C19 inhib: blocks human cytochrome P450 2C19; CYP2C19 Supersomes, luciferin-H EGE luminescence, 30 min; AID 778; P33261; inhibition, % at 5 µM; 21% of 96,000 active;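 active = CYP2C19 inhibition above a set limit at 5 µM in the primary screen, cut at about 50% in these data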;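 note: plate controls were negative control wells for no effect and 2.5 mM tranylcypromine positive control for full effect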
CYP2C19 activ: activators of human cytochrome P450 2C19; activation factor at 5 µM; recombinant CYP2C19, luciferin-H EGE luminescence; active compounds read high; 0 = fully inhibited enzyme, 1 = untreated enzyme; 96,000 tested, under 10 active; P33261;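 active = activation factor of at least 2 at 5 µM in the primary screen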;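 note: 0 = wells with 2.5 mM tranylcypromine and 1 = vehicle-only wells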
Numbers without * were called inactive; / = no result given.

SMILES	Measles CPE	CYP2C9 inh	CYP2C9 activ	CYP2C19 inhib	CYP2C19 activ
COc1ccccc1C(=O)NC(C)c1nc2ccccc2[nH]1 (stereo not drawn)	22.1	54.8*	0.5	55.7*	0.4
Cc1cc(N(C(=O)c2ccco2)C(C(=O)NC2CCCCC2)c2ccccc2)ccc1-n1cnnn1 (stereo not drawn)	5.8	91.5*	0.1	55.8*	0.4
CCOC(=O)c1c(NC(=O)/C=C/c2ccc(C)o2)sc(C)c1C	8.9	9.3	0.9	-1.0	1
Cc1ccc(N(C(=O)c2csnn2)C(C(=O)NC(C)(C)C)c2ccncc2)cc1 (stereo not drawn)	34.0	9.1	0.9	22.1	0.8
Cc1ccc(C(=O)Nc2ccccc2C(=O)NCc2ccccc2)cc1	13.8	/	/	/	/
COc1ccc(NC(=O)CN(c2cc(C)cc(C)c2)S(=O)(=O)c2c(C)noc2C)cc1OC	19.0	50.5*	0.5	13.9	0.9
COc1ccc(OC)c(S(=O)(=O)N2CCC(C(=O)NC(C)c3ccccc3)CC2)c1 (stereo not drawn)	2.7	-192.3	2.9*	39.4	0.6
O=S(=O)(NCCc1ccccn1)c1ccc(F)c(F)c1	5.4	23.4	0.8	84.9*	0.2
Cc1ccc(C(=O)COC(=O)CNC(=O)COc2ccccc2C)cc1C	15.8	-144.0	2.4*	12.5	0.9
Cc1cccc(/C(N)=N/OC(=O)CCC2CCCCC2)c1	14.9	/	/	/	/
O/N=C(\c1ccc(Cl)cc1Cl)c1ncc(C(F)(F)F)cc1Cl	3.4	74.5*	0.3	92.7*	0.1
COc1ccc(OC)c(N(CC(=O)N2CCC(C)CC2)S(=O)(=O)c2ccc(OC)c(OC)c2)c1	2.5	39.0	0.6	16.0	0.8
Cc1cccc(C(=O)O/N=C(\N)c2ccc(Br)cc2)c1	11.0	-44.7	1.4	1.9	1
Cc1c(C#N)c(N=CN(C)C)c(C(=O)c2ccccc2)n1-c1ccc(Br)cc1	7.5	60.9*	0.4	73.1*	0.3
COc1ccccc1CNc1ncnc2c1nnn2Cc1ccccc1	9.3	42.4	0.6	54.7*	0.5
Cc1cc(C)n(C(=O)CCC2COc3ccccc3O2)n1 (stereo not drawn)	6.5	13.2	0.9	23.5	0.8
Cc1ccccc1-n1nc(C)c2cc(C(=O)NCc3cccnc3)sc21	8.7	54.9*	0.5	43.6	0.6
Cc1cc(C)c(NC(=O)C(C)c2cccc(C(=O)c3ccccc3)c2)c(C)c1 (stereo not drawn)	37.7	73.0*	0.3	72.4*	0.3
CCC(=O)N(Cc1cc2cc(C)c(C)cc2[nH]c1=O)C1CCCCC1	1.5	69.2*	0.3	80.6*	0.2
Cc1ccc(NC2=CC(=O)CC(c3ccccc3)C2)cc1 (stereo not drawn)	2.6	/	/	/	/
CCCNS(=O)(=O)c1ccc(CCC(=O)N2CCC(C)CC2)cc1	5.4	51.9*	0.5	81.5*	0.2
CC1(C)CC(O)(CCNCc2ccc3c(c2)OCO3)CCO1 (stereo not drawn)	13.8	31.8	0.7	11.9	0.9
Cc1onc(-c2c(Cl)cccc2Cl)c1C(=O)N1CCc2ccccc21	6.3	84.8*	0.2	88.3*	0.1
O=C(CSc1ncnc2nc[nH]c12)NCCc1ccccc1	4.0	-2.6	1	6.2	0.9
O=C1c2ccccc2C(=O)N1CCCCN(C(=O)c1cc([N+](=O)[O-])ccc1Cl)c1ccc(Cl)cc1	23.6	/	/	/	/
SMILES	Measles CPE	CYP2C9 inh	CYP2C9 activ	CYP2C19 inhib	CYP2C19 activ
Cc1nnc2sc(-c3ccncc3)nn12	21.5	-0.6	1	12.8	0.9
CC1=C(C(=O)OCc2ccccc2)C(/C=C/c2ccccc2)NC(=S)N1 (stereo not drawn)	2.8	/	/	/	/
CNc1c(N=Cc2cccnc2)c(=O)n(C)c(=O)n1C	4.0	/	/	/	/
CCc1nc2ccccc2c(C(=O)OC2CCOC2=O)c1C (stereo not drawn)	5.8	-5.4	1.1	51.9*	0.5
COc1cc(C(C#N)N2CCCCC2)ccc1O (stereo not drawn)	3.9	16.3	0.8	6.4	0.9
CCOC(=O)c1sc2nccc(N(C)C)c2c1N=CN(C)C	7.8	10.7	0.9	0.1	1
COc1ccc(S(=O)(=O)N(C)CC(=O)Nc2ccc3c(c2)OCO3)cc1OC	9.0	14.8	0.9	25.0	0.8
O=C(NCc1ccccc1)c1ccc(Br)cc1Br	20.9	/	/	/	/
C#CCn1c(=NC(=O)c2cccs2)sc2cccc(OCC)c21	4.8	67.6*	0.3	5.1	0.9
CCOC(=O)N1CCN(C(=O)CN(c2ccc(OC)cc2)S(C)(=O)=O)CC1	11.4	/	/	/	/

Compound activity as filed in PubChem BioAssay.
